The values below come from PubChem BioAssay AID686978 (National Center for Advancing Translational Sciences (NCATS), 2013).

The campaign covered roughly 420,000 compounds. About 64,000 (15%) were called active. About 27% were inconclusive and are not listed. Only a sample is shown. Values without a mark were called inactive. The call rests on the fitted dose curve; in most records, active means well fitted inhibition curve with a large enough effect; inconclusive means small, poorly fitted or top-dose-only effect; inactive means flat fitted curve, though single readings scatter.
On the % scale 0 is the no-effect control and ±100 the full control effect; potency means the concentration at half of the fitted maximal effect.

The nature of the assay: qHTS for Inhibitors of human tyrosyl-DNA phosphodiesterase 1 (TDP1): qHTS in cells in absence of CPT. Further: nearly all actives have a fitted effect of over 55% in size. The following applies: DT40 Tdp1-/- hTDP1 cells, no CPT, ATP luminescence, 48 h; activity change, negative = growth inhibition: at 46.2 µM (top of the series). Put shortly: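 Camptothecin absent (DMSO only). Human TDP1-complemented DT40 knockout cells, 400 cells/well, 37 °C for minimum 48 hr; ATP measured via CellTiter-Glo, 30 min dark incubation, luminescence.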
On the technique in general: qHTS replaces the single test concentration by a dilution series.
As to `Nc1nc(SC23CC4CC(CC(C4)C2)C3)ns1`, the “activity change, negative = growth inhibition” value was -6.92%.
As to `Cn1c(CNC(=O)c2ccco2)nnc1SCC(=O)N1CCN(c2ccccc2)CC1`, the “activity change, negative = growth inhibition” value is 0.952%.
Regarding `CCCn1cc(SCC(N)=O)c2ccccc21`, the “activity change, negative = growth inhibition” value is 12.8%.
Still for that read-out and setting: then `COC(=O)c1cc(NC(=O)CCS(=O)(=O)c2cc(Br)cc3c2N(C(=O)C2CC2)CC3)cc(C(=O)OC)c1`, with -14.6%; and `O=C(CCC(=O)OCC(F)(F)C(F)F)NCc1ccccc1`, with -4.18%.
`CCOc1ccccc1NC(=S)C(=C([O-])c1ccc2c(c1)OCCO2)[n+]1ccc(CC)cc1`: the Potency was 18.4 µM (active).
Regarding `COC(C[C@@H](O)C[C@@H](O)[C@H](C)OCc1ccccc1)OC`, the “activity change, negative = growth inhibition” value was -4.64%.
Regarding `NC(=O)C1(N2CCCCC2)CCN(C(=S)Nc2ccc(Cl)cc2)CC1`, the “activity change, negative = growth inhibition” value was -6.42%.
For `CC(=O)c1cccc(NC(=O)[C@@H](NC(N)=O)C(C)C)c1`, the “activity change, negative = growth inhibition” value was 17.4%.
As for `CCN1C[C@@H]2[C@@H]3C(=O)N(Cc4ccccc4)C(=O)[C@@H]3[C@](Cc3ccccc3)(C(=O)OC)N2C1=NC1CCCCC1`, the Potency is 16.4 µM (active).
With `CCCCc1nc(SCC(=O)Nc2nnc(C(C)C)s2)n[nH]1`, the “activity change, negative = growth inhibition” value was -3.34%.
`COc1ccc(/C(N)=N/OC(=O)CCCc2ccccc2)cc1`: the “activity change, negative = growth inhibition” value is -6.16%.
As to `Cc1c(NC(=O)c2c([N+](=O)[O-])cnn2C)c(=O)n(-c2ccccc2)n1C`, the “activity change, negative = growth inhibition” value was 5.36%.
Regarding `Cc1ccn2c(=O)c(C(=O)NCCC3=CCCCC3)c(O)nc2c1`, the Potency was 20.6 µM (active).
On to `Cc1nc2ccc(C(=O)N(C)CC3CCCN(CCc4ccc(Cl)cc4)C3)cc2[nH]1` (stereo not given), for which the “activity change, negative = growth inhibition” value is 5.16%.
In the case of `C[n+]1cc(-c2ccccc2)oc1-c1ccccc1`, the “activity change, negative = growth inhibition” value was -10.1%.
For the compound `CC1CC2=C(CC1/C=N/NC(N)=S)C(C)(C)CCC2` (stereo not given), the Potency is 3.26 µM (active).
`CCc1nc2c(OCC(N)=O)cccn2c1N(C)C(=O)c1ccc(OC)cc1`: the “activity change, negative = growth inhibition” value was -5.74%.
In the case of `O=C(Nc1ccc(Cl)cc1)c1csc([C@H]2C[C@H](O)[C@@H](CO)O2)n1`, the “activity change, negative = growth inhibition” value was -24.7%.
Same read-out and setting: in the case of `CN(C)/N=C/c1cc(Cl)cc([N+](=O)[O-])c1O` it was -9.36%; in that of `Cc1cccc(OCC(=O)NC2CC(C)(C)NC(C)(C)C2)c1`, -16.6%.
On to `CC1(C(=O)NCc2ccc3c(c2)OCO3)CCN1C(=O)Cc1cccs1` (stereo not given), for which the “activity change, negative = growth inhibition” value is -5.48%.
`Cc1cc(F)ccc1NC(=O)C(C)n1c2ccccc2c2nc(=O)cc(C)n21` (stereo not given): the Potency entry is “inactive”.
Regarding `O=C(CCc1ccccc1)NCc1cccnc1`, the “activity change, negative = growth inhibition” value was -13.8%.
In the case of `CNC(=O)c1ccc(-c2nc(CN3CCc4ccccc43)c(C)o2)cc1`, the Potency was 20.6 µM (active).
For the compound `CCc1cc2c(cc3c(=O)n(CC(=O)NCCc4ccc(OC)c(OC)c4)ncn32)s1`, the “activity change, negative = growth inhibition” value is -0.928%.
On the same count and under the same terms, in the case of `COCCCNS(=O)(=O)c1cccc(S(=O)(=O)c2cccc(S(=O)(=O)NCCCOC)c2)c1` it was -19.7%; in that of `CCn1c(SCC(=O)NCc2ccco2)nnc1-c1ccc(N)cc1`, -25.1%; in that of `COc1cc(C(O)c2nc(-c3cccc(C(=O)O)c3)cs2)ccc1F` (stereo not given), 3.86%.
For `CC(C)(C)Oc1ncc(Br)c(OC(C)(C)C)n1`, the “activity change, negative = growth inhibition” value was -2.08%.
As for `COc1ccc(NC(=O)CCNS(=O)(=O)c2ccc3c(c2)c(=O)n(C)c(=O)n3C)cc1OC`, the “activity change, negative = growth inhibition” value is -28%.
Still for that read-out and setting: then `CC(=O)c1cnn(-c2cc(Oc3ccc(F)cc3)ncn2)c1C`, with -13.4%; and `Cc1oc(C(N)=O)cc1COc1ccc(C(N)=O)cc1`, with -8.07%.
With `Cc1cc2cc(CN(Cc3cccs3)Cc3nnnn3CC3CCCO3)c(=O)[nH]c2cc1C` (stereo not given), the Potency is 20.6 µM (active).
On to `COC(=O)c1nc(NC(=O)c2ccc(F)cc2)n[nH]1`, for which the “activity change, negative = growth inhibition” value is -20.9%.
Turning to `Cc1nn(-c2ccccc2)c(=O)c2noc(C)c12`, the “activity change, negative = growth inhibition” value was -18.1%.
Take `CCn1c(SCc2cccc(C(=O)O)c2)nnc1-c1ccc(Cl)cc1`: the “activity change, negative = growth inhibition” value is 2.06%.
Regarding `CC1(C)C2CCC1(CS(=O)(=O)NCCc1c[nH]c3ccccc13)C(=O)C2` (stereo not given), the “activity change, negative = growth inhibition” value was -19.2%.
Turning to `Cc1cc(=O)oc2c3c(cc(OCC(=O)NCc4ccccn4)c12)OC(C)(C)CC3`, the Potency was 25.9 µM (active).
On to `CCOc1ccc(Nc2nc(Cl)nc(N3CCN(c4ccc(OC)cc4)CC3)n2)cc1`, for which the Potency is 13 µM (active).
For the compound `CC1(C)CC(=O)C(N=Nc2ccc(S(=O)(=O)N3CCCCCC3)cc2)=C(O)C1`, the “activity change, negative = growth inhibition” value is 0.194%.
Same read-out and setting: then `C=CCn1c(SCC(=O)NCc2ccccc2)nnc1-c1cc(Br)ccc1O`, with -18%; and `CC(=O)Nc1ccc(NC(=O)CCN2C(=O)C3CC=CCC3C2=O)cc1` (stereo not given), with 8.23%.
On to `Cn1nc(C(F)(F)F)cc1-c1ccc(/C=C(\C#N)C(=O)c2cccc(C(F)(F)F)c2)s1`, for which the “activity change, negative = growth inhibition” value is -1.63%.
Consider `O=C(O)c1ccc([N+](=O)[O-])cc1Sc1ccsc1`, for which the “activity change, negative = growth inhibition” value is -9.07%.
For `CCCc1cc(=O)[nH]c(SCC(=O)N2C(C)CCCC2C)n1` (stereo not given), the “activity change, negative = growth inhibition” value is -4.08%.
For the compound `CC(=O)Nc1ccc(NC(=S)NC(=O)c2ccc([N+](=O)[O-])c(C)c2)cc1`, the “activity change, negative = growth inhibition” value was -9.77%.
In the case of `Cc1cnc(C(=O)OCC(=O)Nc2ccc(Cl)cc2Cl)cn1`, the “activity change, negative = growth inhibition” value was -15.5%.
Regarding `Cc1ccccc1NC(=O)CCNS(=O)(=O)c1ccc2[nH]c(=O)oc2c1`, the “activity change, negative = growth inhibition” value was -1.56%.
Consider `CC(C)OCCCNc1ncnc2c1[nH]c1ccc(F)cc12`, for which the Potency is 2.91 µM (active).
In the case of `C=CCn1c(COc2ccccc2)nnc1SCC(=O)NCC(=O)OCC`, the Potency result was “inactive”.
Take `COC(=O)Cc1ccc(NC(=S)NCc2ccco2)cc1`: the “activity change, negative = growth inhibition” value was -22.3%.
Same read-out and setting: then `CC(NC(=O)COC(=O)CCC(=O)c1ccc(Cl)cc1)c1ccccc1` (stereo not given), with -27%.
As for `COC(=O)C1=C(C(=O)OC)C(c2cc([N+](=O)[O-])ccc2O)c2sc(=O)[nH]c2S1` (stereo not given), the “activity change, negative = growth inhibition” value was 3.48%.
For `COc1cccc(/C=C2\SC(=S)N(CCCC(=O)N3CCOCC3)C2=O)c1`, the Potency is 18.4 µM (active).
